This note sets out measurements from PubChem BioAssay (NCATS).

Each structure is given as a SMILES string. Where “and” joins values, the source holds several entries; their conditions need not be identical. Identical values can stand only once. Records with an inconclusive call do not appear. Unmarked numbers belong to inactive results. Calls of active or inactive are those of the source. Calls follow the shape of the dose curve; as a rule, active = well fitted cell-killing curve with a large enough effect; inconclusive = small, poorly fitted or top-dose-only effect; inactive = flat fitted curve, though single readings scatter.
% is scaled to controls: 0 for no effect and ±100 for the full control effect; potency is read from the fitted curve at half-maximal effect.

A short description of this assay: Cell Viability - LYMP2-016 (AID 984). Also: nearly all actives have a fitted effect of over 55% in size. Particulars: LYMP2-016 lymphoblastoid cell viability, qHTS; series mostly up to 92.2 µM; activity change, negative = cytotoxicity: at the top concentration. An excerpt:
NIH Chemical Genomics Center [NCGC]
NIH Molecular Libraries Screening Centers Network [MLSCN]
National Institutes of Environmental Health Sciences [NIEHS]
National Toxicology Program [NTP]
We have developed a 1536-well cell-based assay for quantitative high throughput screening (qHTS) against a number of cell lines to determine in vitro cytotoxicity of small molecules. This particular assay uses a human lymphoblastoid cell line (LYMP2-016) purchased from Coriell Institute for Medical Research.
NCGC Assay Protocol Summary:
The CellTiter-Glo luminescent cell viability assay (Promega) is a homogeneous method to measure the number of viable cells in culture. The end point readout of this assay is based on quantitation of intracellular ATP, an indicator of metabolic activity, using the luciferase reaction. Luciferase catalyzes the oxidation of beetle Luciferin to oxyluciferin and light in the presence of ATP. The luminescent signal is proportional to amount of ATP present.
Using the CellTiter-Glo luminescent cell viability assay, the amount of cellular ATP was measured in the lymphoblastoid cell line with complete culture medium following compound treatment for 24 hours. The assay was performed in opaque white Kalypsys 1536-well plates. In the screen, tetraoctylammonium bromide was used as positive control. Library compounds were measured for their ability to cause acute toxicity in the cell line, as reflected by a decrease in intracellular ATP levels, in a concentration-dependent manner. […] AC50 values were determined from concentration-response data modeled with the standard Hill equation.
qHTS protocol for CellTiter Glo lymphoblastoid cellular assay
[Step] [Parameter] [Value] [Description]
1. Reagent; 5 uL; 2500 lymphoblastoid cells/well
2. Time; 5 hr; 37 C incubation
4. Controls; 23 nL; Tetraoctylammonium bromide 6.4pM to 92 uM
5. Time; 24 hr; 37 C incubation
6. Reagent; 5 uL; CellTiter Glo reagent
7. Time; 30 min; Room Temperature
8. Detection; Luminescence; Viewlux plate reader
Keywords: cell viability, cytotoxicity, lymphoblastoid cell line, luminescence, NTPHTS, NTPHTS_NCGC, NIEHS, DSSTox, MLSMR, MLSCN, NIH Roadmap, qHTS, NCGC
On the technique in general: qHTS replaces the single test concentration by a dilution series.
In the case of `CC1(C)CC(N=C=O)CC(C)(CN=C=O)C1` (stereo not given), the “activity change, negative = cytotoxicity” value was 2.24%.
On the same count and under the same terms, next, `Clc1cc(Cl)c(Cl)cc1Cl`: -6.78%.
In the case of `CC1=CC(C)(C)Nc2ccccc21`, the Potency result is “inactive”.
Same read-out and setting: next, `O=NO`: “inactive”.
Take `C=Cc1ccccc1Cl`: the “activity change, negative = cytotoxicity” value was 6.73%.
The same measure, in the same setting: next, `CC(C)=CCCC(C)CCO` (stereo not given): -2.63%; `C=CCOC(=O)c1ccccc1C(=O)OCC=C`: -10.1%.
Regarding `O=C1CCc2ccccc2O1`, the “activity change, negative = cytotoxicity” value was -6.25%.
On the same count and under the same terms, next, `COc1c2ccoc2cc2oc(=O)ccc12`: -5.88%; `Cc1ccc([N+](=O)[O-])c(C)c1`: -3.77%.
The same measure, in the same setting: next, `Cc1ccc(N)c([N+](=O)[O-])c1`: 0.341%; `CC(=O)OC/C=C(\C)CCC=C(C)C`: -8.98%.
The same measure, in the same setting: next, `ClCCCl`: 1.17%.
As for `CCC(C)c1ccccc1O` (stereo not given), the Potency entry was “inactive”.
On the same count and under the same terms, next, `c1ccccc1`: “inactive”.
On to `Cc1ccc([N+](=O)[O-])cc1N`, for which the “activity change, negative = cytotoxicity” value is -5.24%.
Same read-out and setting: next, `COc1cc(/C=C/c2ccccc2)oc(=O)c1`: -21.9%.
In the case of `C=CC(=O)OCCOCCOCCOCCOC(=O)C=C`, the Potency was 20 µM (active) and 15.8 µM (active).
As to `Nc1ccc(Cl)cc1Cl`, the “activity change, negative = cytotoxicity” value is -5.91%.
Still for that read-out and setting: next, `c1ccc2c(c1)c1cccc3ccc4cccc2c4c31`: -12.4%; `S=C1NC=NC2N=CNC12` (stereo not given): -27%.
The same measure, in the same setting: for `CCCCCCCCCCCCCC(=O)O` the value was -4.77%; for `C=C(C)C1CC=C(C)C(O)C1` (stereo not given), -7.72%; for `c1ccc2scnc2c1`, -1.8%.
On to `CCCCCCCCCCCC(=O)O`, for which the Potency result was “inactive”.
Take `COc1ccc2nc(N)sc2c1`: the “activity change, negative = cytotoxicity” value is -4.45%.
With `Cc1ccccc1C`, the Potency entry was “inactive”.
Consider `O=C1c2ccccc2C(=O)C1c1ccc2ccccc2n1`, for which the “activity change, negative = cytotoxicity” value is -10.4%.
Turning to `CCCCC(CC)CN` (stereo not given), the Potency entry was “inactive”.
Take `O=C(O)CC(C(=O)O)C(CC(=O)O)C(=O)O` (stereo not given): the “activity change, negative = cytotoxicity” value was 1.08%.
Regarding `CCC(O)OC(O)CC` (stereo not given), the Potency entry is “inactive”.
On to `C/C=C\c1ccc(OC)cc1`, for which the “activity change, negative = cytotoxicity” value was -2.06%.
The same measure, in the same setting: for `Cc1cccc([N+](=O)[O-])c1C` the value was -5.43%; for `c1ccc2c(c1)[nH]c1ccccc12`, -2.54%.
With `CC1=C2[C@H](/C=C(\C)C(=O)O)CC[C@@H](C)[C@H]2CC1`, the “activity change, negative = cytotoxicity” value is -9.63%.
On the same count and under the same terms, for `CCO` the value was -6.31%; for `CCCN(CCC)C(=O)SCC`, -10.3%.
Still for that read-out and setting: next, `O=C(O)c1ccccc1C(c1ccc(O)cc1)c1ccc(O)cc1`: -3.59%; `O[C@@H]([C@H](O)[C@@H](O)CBr)[C@@H](O)CBr`: -13.9%; `CCCCCCCCCCCCCCC1CO1` (stereo not given): -2.15%.
